Source: PubChem BioAssay (National Center for Advancing Translational Sciences (NCATS))
KB-3-1 cytotox – kills parental KB-3-1 adenocarcinoma cells | 400,000 tested, 1.4% active | Potency, µM (highest dose often 46.1 µM), hits mostly cytotoxic | KB-3-1 viability, CellTiter-Glo ATP luminescence, 72 h; also: % is scaled to controls: 0 for no effect and ±100 for the full control effect; nearly all actives have a fitted effect of over 60% in size
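Cells are dispensed, compounds pinned in, plates held at 37 °C for 72 h, then CellTiter-Glo is added and luminescence read after 10 minutes. Cell line: parental KB-3-1 in phenol-red-free DMEM, 10% FBS.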
KB-V1 cytotox – KB-V1 MDR subline cytotoxicity | KB-V1 MDR cells viability, CellTiter-Glo, 72 h | Potency, µM (series often up to 46.1 µM), actives largely listed as cytotoxic | 400,000 tested, 3.4% active; also: % is scaled to controls: 0 for no effect and ±100 for the full control effect; nearly all actives have a fitted effect of over 60% in size
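Following 72 h at 37 degrees C with compound, KB-V1 cell viability was read by CellTiter-Glo luminescence, medium being phenol-red-free DMEM plus 10% FBS; concentration-response parameters came from normalized, curve-fitted qHTS data.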
ATXN2 expr inh – ATXN2 expression inhibition. Potency, µM (top dose mostly 57 µM), without a hit: at the highest dose activity change, negative = inhibition, hits mostly inhibitors. 360,000 tested, 0.72% active. AID 1745845. HEK-293 ATXN2-luciferase reporter, luminescence, 24 h; also: % is scaled to controls: 0 for no effect and ±100 for the full control effect; nearly all actives have a fitted effect of over 55% in size
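qHTS (up to 57 uM final) was run with 24 h compound exposure of reporter cells at 37 °C. Each well was multiplexed: SteadyGlo luminescence measured ATXN2-luciferase expression after a fluorogenic Gly-Phe-AFC viability readout (25 uM final).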
HT1080NT lethal – kills 2HG-producing HT-1080-NT fibrosarcoma cells; HT-1080-NT fibrosarcoma viability, CellTiter-Glo ATP luminescence, 48 h; Potency, µM (top dose mostly 46.1 µM), without a hit: top-dose activity, negative = less viability, usual class: cytotoxic; 360,000 tested, 1.6% active;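 also: NT is the 2HG producing partner of a matched IDH1 knockdown line; 0% = DMSO-treated cells and -100% = media-only wells without cells; nearly all actives have a fitted effect of over 55% in size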
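Read-out is CellTiter-Glo luminescence after 10 minutes at room temperature, following 48 hours' compound treatment of HT-1080-NT cells (750 cells/well, RPMI, 5% FBS, 37 degrees C).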
S2 tox – reduces viability in counter-screen for ATXN expression inhibitors | S2 cells (HEK-293 line with an ATXN2-luciferase reporter) viability, CellTiter-Fluor protease fluorescence, 24 h | Potency, µM (top dose mostly 56.7 µM), usual class: cytotoxic | 400,000 tested, 0.49% active | AID 651635; also: nearly all actives have a fitted effect of over 40% in size
HT1080 IDH1KD tx – HT-1080 IDH1 knockdown cell toxicity (counter line); HT-1080 IDH1 knockdown viability, ATP luminescence, 48 h; AID 686971; Potency, µM (series often up to 46.1 µM), for the others: top-dose activity, negative = toxicity, usual class: cytotoxic; 360,000 tested, 2% active;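 also: 0% = DMSO wells and -100% = cell-free medium wells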
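Knockdown cells (IDH1KD HT-1080) received compounds 2 h after plating at 750 cells/well and were kept 48 h at 37 °C in 5% FBS RPMI. A CellTiter-Glo luminescence read gave % activity for curve fitting.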
Starred values were filed as active, the others as inactive; i = inactive; ? = inconclusive; . = not tested or not shown; [ ] = remark or other dose. The list is not random: actives were taken first. Their share in the collection is about 6.2%. Calls follow the shape of the dose curve; as a rule, active = well fitted curve in the direction sought with a large enough effect; inconclusive = small, poorly fitted or top-dose-only effect, or another doubt; inactive = no such curve, though single readings can be large; an effect the other way counts as inactive or inconclusive. Potency is read from the fitted curve at half-maximal effect.

SMILES | KB-3-1 cytotox | KB-V1 cytotox | ATXN2 expr inh | HT1080NT lethal | S2 tox | HT1080 IDH1KD tx
COc1ccc(NC(=O)CCCn2c(=O)c3sccc3n(Cc3ccc(C)cc3C)c2=O)cc1 | i | 8.2µM* | -2% | 3% | i | 3%
Cc1ccc(C(=O)NC(=S)Nc2ccc(NC(=O)c3cccc(Cl)c3)cc2)cc1 | i | i | -31% | ? | ? | 26µM*
COc1ccc(Nc2c(-c3ccc(F)cc3)nc3nc(C)cc(C)n23)cc1 | i | ? | -25% | -14% | ? | 0%
Cc1ccc2c(c1)=N/C(=N\c1[nH]c(O)c3ccccc13)N=2 | ? | ? | . | 23µM* | . | ?
CCC(C(=O)N1CCN(c2cc(Cl)ccc2C)CC1)n1nc(C)n2c(cc3occc32)c1=O (configuration not stated) | 10µM* | 10µM* | ? | . | ? | .
COc1ccc(CNC(=O)N2CCN(c3cccc(Cl)c3)CC2)cc1OC | i | ? | -17% | 5% | i | -5%
COc1ccc(CN2CCN(c3ccccn3)CC2)cc1OCc1ccccc1 | i | 9.2µM* | -22% | 0% | i | ?
Cc1cccc2c1CC[C@H](CN1CCC(c3c(Cl)cccc3Cl)CC1)C[C@@H]2O | . | . | -24% | . | . | .
O=C1CCCC2=C1C(c1ccc(O)c(O)c1)Nc1ccc3ccccc3c12 (configuration not stated) | i | ? | 20% | ? | i | ?
Cc1cc(C(=O)NCC2CCC3(CCN(Cc4ccc5ccccc5c4)CC3)O2)n(C)n1 (configuration not stated) | . | . | . | . | i | .
CCc1nnc(NC(=O)CSc2nnc(-c3ccncc3)n2C)s1 | i | i | ? | 16% | i | 9%
COc1ccc(-c2nnc3sc(-c4ccco4)nn23)cc1OC | ? | 2.1µM* | -12% | 9% | i | 0%
CCC(C)[C@H]1CNC(=O)C(=O)N1CC(C)(C)C (some centres not stated) | i | i | 5% | ? | i | 19%
O=S(=O)(Nc1nc2ccccc2nc1N1CCc2ccccc2C1)c1ccc(Cl)cc1 | 15µM* | 15µM* | 6% | -3% | i | -16%
COCCOC(=O)C1=C(C)Nc2ncnn2C1c1ccccc1 (configuration not stated) | i | i | 2% | ? | i | -1%
Cc1ccc(C)c2c(/C=C/c3ccc(N(C)C)cc3)ccnc12 | ? | i | . | . | . | .
CCN(CC)c1ccc(/C=C(\C#N)c2ccccn2)cc1 | ? | ? | -11%[11.3 µM] | ? | . | ?
COc1ccc(C(NC(=O)c2cc(OC)ccc2OC)c2ccccc2)cc1 (configuration not stated) | ? | 8.2µM* | -13% | ? | i | ?
COCCCn1c(=N)c(C(N)=S)cc2c(=O)n3cccc(C)c3nc21 | i | i | -18% | 10% | ? | 9%
O=C(Cn1cnc2c(nnn2Cc2ccc(Cl)cc2)c1=O)N1CCCc2ccccc21 | i | i | 1% | 16% | i | 3%
CC1(C(=O)NCc2ccco2)Cc2c(-c3ccccc3)ccnc2O1 (configuration not stated) | 8.2µM* | 7.3µM* | -18% | ? | i | ?
CC(C)(C)c1ccc(OCC(O)CN(CCO)CC(O)Cn2ccc3ccccc32)cc1 (configuration not stated) | ? | ? | -18% | ? | i | ?
CCOC(=O)c1sc2nc(C)nc(NCc3ccc(F)cc3)c2c1C | i | i | ? | 18µM* | i | 21µM*
CCOc1cc(/C=C2/SC(=O)N(CC(=O)N3CCc4ccccc4C3)C2=O)ccc1OCC(=O)O | i | i | 7% | 14% | i | -4%[9.24 µM]
COc1cccc(CN2C(=O)NC(C)(C3CCN(Cc4cccc(O)c4)CC3)C2=O)c1OC (configuration not stated) | . | . | . | . | i | .
SMILES | KB-3-1 cytotox | KB-V1 cytotox | ATXN2 expr inh | HT1080NT lethal | S2 tox | HT1080 IDH1KD tx
CO[C@@]1(NC(=O)C(C(=O)O)c2ccc(O)cc2)C(=O)N2C(C(=O)O)=C(CSc3nnnn3C)CO[C@@H]21 (some centres not stated) | . | . | 12% | . | i | .
O/N=C1/CCc2cccc3cccc1c23 | i | i | 16% | 8% | i | -3%
COc1cc(CNC2CCCC2)cc(Cl)c1OCc1ccccc1Cl | ? | 21µM* | ? | ? | ? | ?
Cn1cc([N+](=O)[O-])c(C(=O)Nc2ccn(Cc3c(F)c(F)cc(F)c3F)n2)n1 | i | ? | 4% | 7.1µM* | i | 6.3µM*
CO[C@H]1/C=C\O[C@@]2(C)Oc3c(C)c(O)c4c(O)c(c(C=NN5CCN(C6CCCC6)CC5)c(O)c4c3C2=O)NC(=O)C(C)=CC=C[C@H](C)[C@H](O)[C@@H](C)[C@@H](O)[C@@H](C)[C@H](OC(C)=O)[C@H]1C | i | i | 5.4µM* | . | . | .
Cc1ccc(C)c(NC(=O)C(Sc2nncn2C)c2ccccc2)c1 (configuration not stated) | i | 15µM* | -7% | 4% | ? | 12%
CCOC(=O)C1=C(C)Nc2ncnn2C1c1cccs1 (configuration not stated) | i | i | -6% | 0% | i | -5%
COc1ccc(NC(=O)C(=O)c2cn(CC(=O)N3CCCC3)c3ccccc23)cc1 | ? | ? | 11% | ? | ? | 0.37µM*
CC(C)c1ccc(N2C(=O)CS(=O)(=O)C23C(=O)N(Cc2cccc(F)c2)c2ccccc23)cc1 (configuration not stated) | i | i | -2% | . | i | .
O=C(Nc1ccc2c(c1)OCCO2)C1CCN(S(=O)(=O)c2cccs2)CC1 | i | 15µM* | 10% | -1% | i | 22%
COc1cccc(-c2nc(CS(=O)(=O)CC(=O)NCCc3ccc(Cl)cc3)c(C)o2)c1 | i | i | . | . | . | .
COc1ccc2nc(C)cc(NCc3ccc(F)cc3)c2c1 | i | i | ? | ? | i | 16µM*
COc1ccc(C(C)NC(=O)c2ccc(Cl)cc2)cc1OC (configuration not stated) | i | 21µM* | -14% | -9% | i | -7%
CC(C)C1Cc2c(sc3[nH]c(=S)n(Cc4ccccc4)c(=O)c23)CO1 (configuration not stated) | 21µM* | ? | ? | ? | i | ?
O=C(CN(c1cccc(Br)c1)S(=O)(=O)c1ccccc1)N1CCc2ccccc2C1 | i | i | -21% | . | i | .
CC(CNC(=O)c1ccc(CSc2nc3ccncc3n2Cc2cccc(F)c2)cc1)c1ccccc1 (configuration not stated) | i | i | -34% | . | ? | .
O=S1(=O)N=C(Oc2ccc(C(F)(F)F)cc2)c2ccccc21 | ? | i | . | . | . | .
O=C(c1cnc(N2CCOCC2)c2ccccc12)N1CCN(c2ccccc2)CC1 | i | i | . | . | . | .
O=S(=O)(c1ccccc1)N1CCC(O)(CSc2ccc(F)cc2)CC1 | ? | ? | ? | -10% | ? | 18µM*
CC1(C)CC2(C)OC2C2(C1)N=NC(=Nc1ccccc1)O2 (configuration not stated) | ? | i | -18% | 9.2µM* | 22µM* | ?
